Screens from PubChem BioAssay.
Pf Dd2 growth – Plasmodium falciparum Dd2 growth inhibition | P. falciparum Dd2 growth, SYBR Green, 72 h | Potency, µM (top dose mostly 28.9 µM), for the others: top-dose activity, negative = inhibition, actives largely listed as inhibitors | 4.3% of 120,000 active | AID 1347417; active means well fitted inhibition curve with a large enough effect;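 further: plate controls were DMSO vehicle for no effect and reference drug for full effect; nearly all actives have a fitted effect of over 65% in size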
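Infected erythrocytes (Dd2, 0.3% parasitemia, 2.5% hematocrit final) are added to compound in RPMI-1640/Albumax II medium, grown 72 h at 37C in low oxygen, then lysed with saponin/Triton-X containing SYBR Green and read by fluorescence.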
Active calls of the source: *; i = inactive; [ ] = dose if it differs, or a comment. Shown is part of a subset that was picked to be rich in hits. Potency means the concentration at half of the fitted maximal effect.

SMILES | Pf Dd2 growth
O=C(c1ccncc1)N1CCC(Oc2ccccc2-c2nc(-c3ccccc3)no2)C1 (stereo unspecified) | -12%
CC1=C(C(=O)Nc2ccccc2)C(c2cc(Br)ccc2F)n2ncc(C(=O)Nc3ccccc3)c2N1 (stereo unspecified) | 1.1µM*
CC(=O)Nc1cccc(-c2nnc(SCC(=O)c3cc([N+](=O)[O-])ccc3Cl)o2)c1 | i
Cc1ccc(C#N)c(-c2cc(NCc3cccnc3)nc3[nH]ccc23)n1 | -24%
CCOC(=O)c1ccc(NC(=O)CCc2c(C)nc3c(-c4ccc(F)cc4)c(C)nn3c2C)cc1 | 3.5µM*
Cc1cc(N2CCN(CC3(O)CNCCOC3)CC2)n2ncnc2n1 (stereo unspecified) | -1%
COCC1CN(C)CC12CCN(Cc1ccncc1)CC2 (stereo unspecified) | 13%
COc1cc(NC(=O)N2CCc3c(sc4c3CCCC4)C2c2ccccc2)cc(OC)c1OC (stereo unspecified) | 16%
Cc1cc(NC(=O)c2ccc3c(c2)N(C)C2CCCCCN2C3=O)ccc1Cl (stereo unspecified) | i
COCCNC(=O)[C@@H]1CCC[C@@H](NC(=O)c2ccc(OC)cc2)CN(C)C(=O)C1 | -16%[44.1 µM]
O=C(Cn1cccc1-c1nc(-c2ccc3c(c2)OCO3)no1)N1CCN(c2ccccc2)CC1 | 27%
Cc1ccc(-n2c(C3CCN(C(=O)Cc4ccc(Cl)cc4)CC3)n[nH]c2=O)cc1 | 13µM*
CCN1CCC(CC(=O)N2CCC(C3CCN(C(=O)NC)CC3)C2)CC1 (stereo unspecified) | 9%
O=C(Cn1c(-c2cccs2)cc2cc(F)ccc21)NCCCN1CCN(c2ccc(F)cc2)CC1 | 6.3µM*
COc1ccc(N2CC3CCC(C2)N3Cc2cccc(Cl)c2)cc1 | 3%
Oc1cc(-c2cccc(Cl)c2)cc2c1OCCN(c1cc(C3CC3)ncn1)C2 | i
Cn1ccc(NC(=O)c2cnc3c(c2)N([S+](=O)([O-])c2cccnc2)CCC3)n1 | -15%[44.1 µM]
CCC(=O)N1CCc2c(C(=O)NCc3cc(C)ccc3C)cccc21 | 11µM*
COc1cccc(C(=O)Nc2c(C(=O)Nc3ccc(F)cc3)oc3ccccc23)c1OC | -21%
O=C(Cc1ccccc1)N1CCC(Oc2cccnc2)C1 (stereo unspecified) | 16%
CC(C)C[C@@H]1N[C@H](C(=O)NC2CCC2)Cc2cn(CC3CC3)c3cccc1c23 | 14µM*
O=C1NC2(CN(CC3CC3)C2)Oc2ccccc21 | i
CC1CCc2c(sc(NC(=O)COc3ccccc3)c2C(=O)Nc2ccccc2Cl)C1 (stereo unspecified) | 98%
CCc1cccc(NC(=O)N2CCC(OC3CCN(Cc4ccccc4)CC3)CC2)c1 | -7%
C[S+](=O)([O-])CCn1ncc2cc(OCc3cccc(-c4cncnc4)c3)ccc21 | i
SMILES | Pf Dd2 growth
CCCS(=O)(=O)N1CCCCCCNC(=O)[C@@H]2CCC[C@@H]21 | 4%
Cc1ccc(F)cc1S(=O)(=O)N1CCC(n2cnnc2C(C)C)CC1 | i
COc1ccc(C2Cn3nnc(C(=O)NCc4ccc(SC)cc4)c3CO2)cc1 (stereo unspecified) | 2%
COc1ccc(C(CNC(=O)c2ccc(C)cc2)N2CCOCC2)cc1 (stereo unspecified) | 17%
CN(C)CCNC(=O)c1cnc2c(c1)N(C(=O)Cc1cn(C)c3ccccc13)CCC2 | -19%[44.1 µM]
O=C(NCc1cccc(F)c1)N1CCc2nc3cc(-c4ccccc4)[nH]n3c(=O)c2C1 | 88%[5.79 µM]
Cc1cccc(C(=O)Nc2ccc(-c3nnc4n3CCCC4)cc2)c1 | -10%
CNC(=O)[C@@H]1CN(C(=O)CCc2nc3ccccc3s2)C[C@H]1c1n[nH]c(C)n1 | -19%
CCC(Nc1ccc(-c2nc(-c3ccccn3)no2)cc1[N+](=O)[O-])c1ccccc1 (stereo unspecified) | 3.5µM*
CCOC(=O)N1CCc2c(sc3c2c(=O)n(CCc2ccccc2)c(=O)n3CC(=O)Nc2ccccc2C)C1 | 0%
COCc1ncc(C)n1CCNC(=O)c1ccc(OC)nc1OC | 18%
Cc1ccccc1S(=O)(=O)N1CCCC(CCC(=O)Nc2cccc(Cl)c2)C1 (stereo unspecified) | 13µM*
COc1ccc2c(CNCCc3cccs3)c(C(=O)O)n(Cc3ccccc3)c2c1 | -4%
COc1ccc(NC(=O)c2nnn(CC(=O)Nc3cc(C)cc(C)c3)c2N)c(OC)c1 | -10%
Cc1ccc(NC(=O)c2ncoc2-c2ccco2)cc1Cl | 10%
CCCNC(=O)CSc1nc(-c2ccc(OC)cc2)cc(C(F)(F)F)n1 | i
COc1ccccc1OC1CCN(Cc2cc3n(n2)CCNC3)CC1 | -16%
CCCNC(=O)OC[C@H]1C[C@@H]2CCN1C[C@@H]2c1cc(-c2ccccc2)nn1C | i
Cc1oc2c(c1C(=O)NCc1ccncc1)CN(Cc1cccc(F)c1)CC2 | 10µM*
O=C(NC[C@H]1O[C@@H](CC(=O)N2CCN(c3ccc(F)cc3)CC2)[C@H](O)[C@@H]1O)c1ccco1 | i
O=C(NC1CCCN(c2cc(-c3ccccc3)[nH]n2)C1)c1ccc2cc[nH]c2c1 (stereo unspecified) | -4%
COc1ccc(CN2C[C@@H]3C[C@H]2C(=O)Nc2ccccc2O3)cn1 | 3%[44.1 µM]
N#Cc1ccc(C(=O)N2CCOCCNC(=O)CC2)cc1 | -9%
COc1cc(CNC2CCC(O)CC2)ccc1OCC(O)CN1CCSCC1 (stereo unspecified) | -17%
Cc1noc(C)c1C(=O)N1CCC2(CC1)CN(C(=O)Cc1ccc(O)cc1)CCO2 | -2%
SMILES | Pf Dd2 growth
O=C(Nc1ccccc1F)N1CC(c2nc(CCOCC3CC3)no2)C1 | -6%
COc1cc(F)cc(-c2ncc3c(n2)OCCN(C)C3=O)c1 | i
Cc1ccc(CNC(=O)c2cc(S(=O)(=O)N3CCCCC3)cn2C)cc1 | -21%
CN1C[C@@H](NC(=O)Nc2ccc(Cl)cc2)C[C@H]1c1nc(-c2ccc(F)cc2)no1 | 14µM*
NC(=O)NCc1cn(C2CCN(Cc3cc4ccccc4s3)CC2)nn1 | -13%
CC(=O)Nc1ccc(CN2CCC3(CC2)COc2ccccc2NC3=O)cc1 | -23%
Fc1ccc(-c2cnc3n2C[C@H](CN(Cc2ccccc2)Cc2ccccc2)OC3)cc1 | 6.3µM*
Cc1ccc(C)c(NC(=O)Cn2ccn3nc(-c4ccccc4)c(CO)c3c2=O)c1 | -6%
COc1cccc(CCC(=O)N2CCCC(CO)(CC3CC3)C2)c1 (stereo unspecified) | -5%
Cc1cccc(Nc2c3c(nc4nncn24)CCC3)c1 | 44%
COc1cccc(N2C(=O)NC(=NC3CCCCC3)C23CCCN(Cc2ccsc2)C3)c1 (stereo unspecified) | 11µM*
CCOc1ccc(C2Cn3nnc(-c4nc(-c5cccnc5)no4)c3CO2)cc1 (stereo unspecified) | -5%
CNc1cccnc1OC1CCN(C(=O)NCCOC)C1 (stereo unspecified) | -6%
